About 79,000 compounds went through this panel and 15% of them were active in at least one assay; those are over-represented in the sample as a whole. A number with no mark means an inactive call. Rule as the data show it: active = growth inhibition above about 70%; inactive = the rest. Where a SMILES comes first, the peptide text is derived from it.
Test: NCI Yeast Anticancer Drug Screen. Data for the mec2-1 strain (AID 157)
Settings: S. cerevisiae mec2-1 strain, at 50.0 µM, active compounds read high
How it was run: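 Cells of the genetically defined mec2-1 yeast strain are incubated with test compound. Inhibition of growth is calculated against vehicle-treated controls.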
With `CO[C@H]1C=CO[C@@]2(C)Oc3c(C)c(O)c4c(O)c(c(CN5CCN(C)CC5)c(O)c4c3C2=O)NC(=O)/C(C)=C\C=C[C@H](C)[C@H](O)C(C)[C@@H](O)C(C)[C@H](OC(C)=O)[C@@H]1C` (stereo not given in full) the growth inhibition was -4.85%. `Cc1ccc2ccccc2c1CC(=O)NN` gave a growth inhibition of -26.8%. For `CCOC(=O)c1c(C)nc(C)c(C(=O)OCC)c1-c1ccnc2ccccc12`, the growth inhibition was -15.9%. `O=C(O)Cc1ccc(-c2ccccc2)[nH]1` gave a growth inhibition of -14.7%. `O=C(Nc1ccc(Cl)cc1)c1ccc(Cl)cc1Cl` showed a growth inhibition of 10.7%. In the case of `C=CCc1ccc(OC(=O)Nc2ccc(S(=O)(=O)NC3CCCCC3)cc2)c(OC)c1`, the growth inhibition was 8.85%. In the case of `O=C(O)C(O)c1ccc(Cl)cc1Cl` (stereo not given), the growth inhibition was -5.85%. Molecule `COC(=O)c1nc[nH]c1C(=O)OC` has a growth inhibition of -25.9%. In the case of `O=S(=O)(Nc1ccnn1-c1ccccc1)c1ccc(NC(=S)Nc2ccccc2)cc1`, the growth inhibition was 38.5%. `CCn1cc2c(=O)n3ncn(-c4ccc(Br)cc4)c3nc2n1` showed a growth inhibition of 9.75%. For `Oc1ccccc1C=Nc1ccccc1N=Cc1ccccc1O.[Zn]`, the growth inhibition was 4%. With `CC(C)C(CN)(c1ccccc1)c1ccccc1` the growth inhibition was -7.75%. In the case of `CS(=O)CC(=N\N)/C(CS(C)=O)=N/N` (stereo not given), the growth inhibition was -20.8%. Molecule `CC(=O)N(C)c1ccc(NC(=S)NC(=O)c2cccc([N+](=O)[O-])c2)cc1` has a growth inhibition of 21.6%. For `C[C@@H]1CC[C@]2(C)C3(C)CC[C@]2(OC3=O)[C@@]12CC(c1ccoc1)OC2=O` (stereo not given in full), the growth inhibition was -13.8%. `CS(=O)(=O)OCCC(COS(C)(=O)=O)NC(=O)c1ccccc1` (stereo not given) showed a growth inhibition of -8.95%. `Cc1ccc2[nH]c(C)c(C(=O)c3ccncc3)c2c1` showed a growth inhibition of -15.4%. Molecule `Nc1ccc(N=Nc2ccccc2)c(N)c1` has a growth inhibition of 19.6%. In the case of `NC(N)=NCCCS`, the growth inhibition was 11.3%. For `Cc1ccc(N(C(=O)CC(=O)N/N=C/c2ccccc2O)C(=O)c2ccccc2)cc1`, the growth inhibition was -16.8%. For `O=C(O)c1ncn2c(=O)n(CCCl)nnc12`, the growth inhibition was -16.4%. In the case of `CCc1c(C)c2cc(N)ccc2[nH]c1=O`, the growth inhibition was 24.1%. Work on `Oc1cc(CN2CCOCC2)c(O)c(CN2CCOCC2)c1CN1CCOCC1` yielded a growth inhibition of 7.45%. Work on `CCC(C)C(N)C(=O)NC(Cc1ccc(O)cc1)C(=O)O` (stereo not drawn) (H-Ile-Tyr-OH; configuration not given here) yielded a growth inhibition of -2.35%. Work on `Clc1ccc2c(NCCCCN=Cc3ccccc3)ccnc2c1` yielded a growth inhibition of -27.2%. Molecule `CC(=O)Oc1cccc(CN2CCc3ccccc3C2)c1` has a growth inhibition of -7.95%. Work on `C=C(C)CC1(C)C(=O)CCC1O` (stereo not given) yielded a growth inhibition of -15.8%. Molecule `CCCNCC(O)CNc1ccc(Cl)cc1` (stereo not given) has a growth inhibition of -7.15%. In the case of `CCOC(=O)C(C)CC(C)C(=O)OCC` (stereo not given), the growth inhibition was -26%. For `CC(=O)Nc1ccn(C2OC(COC(C)=O)C(OC(C)=O)C(OC(C)=O)C2OC(C)=O)c(=O)n1` (stereo not given), the growth inhibition was -14.3%. With `NC(=O)c1ccc[n+](CC(=O)Nc2ccccc2)c1` the growth inhibition was 0.65%. Work on `C/C=C(/c1ccccc1)c1ccc(N(C)C)cc1` yielded a growth inhibition of 0.85%. With `CCCCNC(=O)Oc1c(Cl)cc(Cl)c(Cl)c1[N+](=O)[O-]` the growth inhibition was 10.1%. With `CSc1ncnc2c1ccn2C1OC(COP(=O)(O)O)C(O)C1O` (stereo not given) the growth inhibition was -1.35%. `NC(=O)C1C[C@@H](O)CN1C(=O)c1ccc2c(c1)OCO2` (stereo not given in full) gave a growth inhibition of -9.8%. Work on `Cc1c(Cl)cc([N+](=O)[O-])cc1Cl` yielded a growth inhibition of 13.7%. With `N/N=C(\N)SCc1ccc(N=C=S)cc1` the growth inhibition was 6.85%. `COc1cccc(CN(CC(=O)O)S(=O)(=O)c2ccc(C)cc2)c1` gave a growth inhibition of 11.3%. `Cc1cc(CN2CCCCC2)c(O)c(CN2CCCCC2)c1` gave a growth inhibition of -18.9%. `COc1cc(C(=O)Nc2cccc(Cl)c2Cl)cc(OC)c1OC` showed a growth inhibition of -13.6%.

Test: NCI Yeast Anticancer Drug Screen. Data for the sgs1 mgt1 strain (AID 161);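 also: 0% = growth of cultures given vehicle only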
Settings: S. cerevisiae sgs1 mgt1 strain, at 50.0 µM, active compounds read high
How it was run: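 Inhibition of yeast growth, normalised to vehicle-treated controls, is reported for a strain bearing genetic alterations in DNA damage repair.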
In the case of `CO[C@H]1C=CO[C@@]2(C)Oc3c(C)c(O)c4c(O)c(c(CN5CCN(C)CC5)c(O)c4c3C2=O)NC(=O)/C(C)=C\C=C[C@H](C)[C@H](O)C(C)[C@@H](O)C(C)[C@H](OC(C)=O)[C@@H]1C` (stereo not given in full), the growth inhibition was -21.1%. With `Cc1ccc2ccccc2c1CC(=O)NN` the growth inhibition was -0.6%. `CCOC(=O)c1c(C)nc(C)c(C(=O)OCC)c1-c1ccnc2ccccc12` showed a growth inhibition of 17.4%. Work on `O=C(O)Cc1ccc(-c2ccccc2)[nH]1` yielded a growth inhibition of 3.25%. Molecule `O=C(Nc1ccc(Cl)cc1)c1ccc(Cl)cc1Cl` has a growth inhibition of -2.5%. Molecule `C=CCc1ccc(OC(=O)Nc2ccc(S(=O)(=O)NC3CCCCC3)cc2)c(OC)c1` has a growth inhibition of 44.7%. `O=C(O)C(O)c1ccc(Cl)cc1Cl` (stereo not given) showed a growth inhibition of 10.9%. `COC(=O)c1nc[nH]c1C(=O)OC` gave a growth inhibition of 15.8%. With `O=S(=O)(Nc1ccnn1-c1ccccc1)c1ccc(NC(=S)Nc2ccccc2)cc1` the growth inhibition was 46%. Work on `CCn1cc2c(=O)n3ncn(-c4ccc(Br)cc4)c3nc2n1` yielded a growth inhibition of 3.2%. `Oc1ccccc1C=Nc1ccccc1N=Cc1ccccc1O.[Zn]` showed a growth inhibition of -3.45%. `CC(C)C(CN)(c1ccccc1)c1ccccc1` gave a growth inhibition of -8.85%. Molecule `CS(=O)CC(=N\N)/C(CS(C)=O)=N/N` (stereo not given) has a growth inhibition of -19.7%. `CC(=O)N(C)c1ccc(NC(=S)NC(=O)c2cccc([N+](=O)[O-])c2)cc1` gave a growth inhibition of 6.9%. With `C[C@@H]1CC[C@]2(C)C3(C)CC[C@]2(OC3=O)[C@@]12CC(c1ccoc1)OC2=O` (stereo not given in full) the growth inhibition was -9.35%. In the case of `CS(=O)(=O)OCCC(COS(C)(=O)=O)NC(=O)c1ccccc1` (stereo not given), the growth inhibition was -2.85%. `Cc1ccc2[nH]c(C)c(C(=O)c3ccncc3)c2c1` showed a growth inhibition of 4.15%. Molecule `Nc1ccc(N=Nc2ccccc2)c(N)c1` has a growth inhibition of 27%. With `NC(N)=NCCCS` the growth inhibition was 14.3%. With `Cc1ccc(N(C(=O)CC(=O)N/N=C/c2ccccc2O)C(=O)c2ccccc2)cc1` the growth inhibition was -2.05%. `O=C(O)c1ncn2c(=O)n(CCCl)nnc12` showed a growth inhibition of -15.8%. `CCc1c(C)c2cc(N)ccc2[nH]c1=O` showed a growth inhibition of -3.7%. With `Oc1cc(CN2CCOCC2)c(O)c(CN2CCOCC2)c1CN1CCOCC1` the growth inhibition was 10.3%. With `CCC(C)C(N)C(=O)NC(Cc1ccc(O)cc1)C(=O)O` (stereo not drawn) (H-Ile-Tyr-OH; configuration not given here) the growth inhibition was -0.8%. With `Clc1ccc2c(NCCCCN=Cc3ccccc3)ccnc2c1` the growth inhibition was -14%. Molecule `CC(=O)Oc1cccc(CN2CCc3ccccc3C2)c1` has a growth inhibition of 1.55%. For `C=C(C)CC1(C)C(=O)CCC1O` (stereo not given), the growth inhibition was 3.9%. For `CCCNCC(O)CNc1ccc(Cl)cc1` (stereo not given), the growth inhibition was 2.05%. In the case of `CCOC(=O)C(C)CC(C)C(=O)OCC` (stereo not given), the growth inhibition was -19.3%. With `CC(=O)Nc1ccn(C2OC(COC(C)=O)C(OC(C)=O)C(OC(C)=O)C2OC(C)=O)c(=O)n1` (stereo not given) the growth inhibition was 2.45%. For `NC(=O)c1ccc[n+](CC(=O)Nc2ccccc2)c1`, the growth inhibition was 6.45%. `C/C=C(/c1ccccc1)c1ccc(N(C)C)cc1` showed a growth inhibition of -10.1%. In the case of `CCCCNC(=O)Oc1c(Cl)cc(Cl)c(Cl)c1[N+](=O)[O-]`, the growth inhibition was 17.9%. Work on `CSc1ncnc2c1ccn2C1OC(COP(=O)(O)O)C(O)C1O` (stereo not given) yielded a growth inhibition of -3.4%. Molecule `NC(=O)C1C[C@@H](O)CN1C(=O)c1ccc2c(c1)OCO2` (stereo not given in full) has a growth inhibition of -24.6%. `Cc1c(Cl)cc([N+](=O)[O-])cc1Cl` showed a growth inhibition of -11.8%. `N/N=C(\N)SCc1ccc(N=C=S)cc1` gave a growth inhibition of 17.4%. For `COc1cccc(CN(CC(=O)O)S(=O)(=O)c2ccc(C)cc2)c1`, the growth inhibition was -1%. In the case of `Cc1cc(CN2CCCCC2)c(O)c(CN2CCCCC2)c1`, the growth inhibition was -13.4%. With `COc1cc(C(=O)Nc2cccc(Cl)c2Cl)cc(OC)c1OC` the growth inhibition was 12%.

Reference: PubChem BioAssay (NCI)
